Assay results taken from PubChem BioAssay (NCI).
Compounds without any hit were thinned out: in the full panel of roughly 83,000, 20% have a hit.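 Percent growth is the endpoint: 0 to 100 indicates growth inhibition (40 means 60% inhibition), 0 means no net growth, and negative values indicate cell death.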 A number with no mark means an inactive call. Calls of active or inactive are those of the source. The calls were made as follows: active = growth percent below 10; inactive = the rest.

Experiments:
Assay in all cases: NCI-60 one-dose screen, 48 h (100 = growth as untreated, 0 = no growth, -100 = all killed)
Conditions in all cases: 10 µM unless noted
RPMI-8226 leukemia = test system: RPMI-8226 leukemia
OVCAR-8 ovarian = test system: OVCAR-8 ovarian
OVCAR-5 ovarian = test system: OVCAR-5 ovarian
OVCAR-4 ovarian = test system: OVCAR-4 ovarian
SK-OV-3 ovarian = test system: SK-OV-3 ovarian
IGROV1 ovarian = test system: IGROV1 ovarian
OVCAR-3 ovarian = test system: OVCAR-3 ovarian
HS 578T breast = test system: HS 578T breast
NCI/ADR-RES ovarian = test system: NCI/ADR-RES ovarian
T-47D breast = test system: T-47D breast
BT-549 breast = test system: BT-549 breast
MDA-MB-435 melanoma = test system: MDA-MB-435 melanoma
SW-620 colon = test system: SW-620 colon
MCF7 breast = test system: MCF7 breast
HCT-116 colon = test system: HCT-116 colon
HCC-2998 colon = test system: HCC-2998 colon
KM12 colon = test system: KM12 colon

| Structure (SMILES) | growth (RPMI-8226 leukemia) | growth (OVCAR-8 ovarian) | growth (OVCAR-5 ovarian) [%] | growth (OVCAR-4 ovarian) | growth (SK-OV-3 ovarian) | growth (IGROV1 ovarian) | growth (OVCAR-3 ovarian) | growth (HS 578T breast) | growth (NCI/ADR-RES ovarian) | growth (T-47D breast) | growth (BT-549 breast) | growth (MDA-MB-435 melanoma) | growth (SW-620 colon) | growth (MCF7 breast) | growth (HCT-116 colon) | growth (HCC-2998 colon) | growth (KM12 colon) |
| --- | --- | --- | --- | --- | --- | --- | --- | --- | --- | --- | --- | --- | --- | --- | --- | --- | --- |
| O=C(Nc1cccc(-c2cccc(F)c2)c1)C1CCN(Cc2cccc3cccnc23)CC1 | 19% | 72% | 82.9 | 51.6% | 68.3% | 62.7% | 60.8% | 60.9% | 73% | 29% | 76.3% | 35% | 43.3% | 19.9% | 33.8% | -70.4% (active) | 53.3% |
| COc1ccc2nc(-c3ccc(Cl)cc3)cc(C(=O)N3N=C(c4ccc(N)cc4)CC3c3ccccc3)c2c1 (stereo not drawn) | 29% | 54% | 80.9 | 65.8% | 46.1% | 53.9% | 9.64% (active) | 48.4% | 15.2% | 38.8% | 44% | 4.25% (active) | 36% | 11.9% | 34.8% | 70.3% | 18.7% |
| S=C(Nc1ccc(Cl)cc1)c1ccccn1 | 96.8% | 92.7% | 102 | 96.9% | 94.3% | 93.3% | 109% | 95.9% | 96.6% | 79.2% | 94.5% | 106% | 100% | 81.4% | 89.7% | 110% | 100% |
| COc1cccc2c1-c1ccccc1C2=O | 14.9% | 21.5% | 65.6 | 56.5% | 30.6% | 33.3% | -26.4% (active) | 19.6% | 8.62% (active) | 33.2% | -0.0616% (active) | -48.2% (active) | 26.7% | 24% | 12.9% | 30.8% | 36% |
| O=C1c2ccccc2C(=O)c2c1oc1c2c(=O)[nH]c2ccc(Cl)cc21 | 4.83% (active) | -27.5% (active) | 52.7 | -42% (active) | 1.64% (active) | -3.63% (active) | -68.4% (active) | -7.55% (active) | 22.3% | -58.1% (active) | 38% | 10.2% | -53% (active) | 0.704% (active) | -12.2% (active) | 65.1% | 0.119% (active) |
| COc1cc(NCC(=O)Nc2cc(Nc3cccc(C(F)(F)F)c3)ncn2)c(Cl)c(OC)c1Cl | 83.5% | 94.1% | 98.2 | 99.2% | 93.6% | 95.3% | 95.5% | 82.2% | 96.3% | 81.2% | 88.9% | 102% | 104% | 85.8% | 87.4% | 103% | 92.3% |
| NC(=O)c1ccc(C2C3=C(CCCC3=O)OC3=C2C(=O)c2ccccc2C3=O)cc1 (stereo not drawn) | 18.6% | -1.42% (active) | 96.4 | -12.8% (active) | 104% | 8.86% (active) | -20.4% (active) | 67.1% | 79.8% | -1.02% (active) | 81.4% | -87.4% (active) | 12% | -28.8% (active) | 1.17% (active) | 77.7% | 44.1% |
| N#C/C(=C/c1ccc(O)c([N+](=O)[O-])c1)c1nc(-c2ccc([N+](=O)[O-])cc2)cs1 | 9.81% (active) | 48.4% | 108 | 34.1% | 38.9% | 55.9% | 23.5% | 44.2% | 33.4% | 11.2% | 36.3% | 40.2% | 54.2% | 25.8% | 33.8% | 30.4% | 36% |
| NCCN1CCNCC1 | 79.2% | 112% | 94 | 100% | 101% | 104% | 109% | 98% | 102% | 86.2% | 130% | 105% | 103% | 96.6% | 105% | 94.3% | 109% |
